PubChem BioAssay (NCATS)
Results filed as inconclusive are left out. Activity calls are given as the source filed them. Calls come from the whole dose curve; as a rule, active = well fitted inhibition curve with a large enough effect; inconclusive = small, poorly fitted or top-dose-only effect; inactive = flat fitted curve, though single readings scatter.

System: CP256
Assay: qHTS profiling for inhibitors of Plasmodium falciparum proliferation (AID 504749); note: nearly all actives have a fitted effect of over 60% in size
Conditions: P. falciparum in erythrocytes, SYBR Green DNA, 72 h; series mostly up to 28.7 µM
Method in brief: (§1)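 P. falciparum-infected erythrocytes (0.3% parasitemia, 2.5% hematocrit) incubated with compound 72 h at 37 C, 5% CO2. Parasite DNA detected by SYBR Green after lysis, overnight at room temperature; normalised to 0.29 uM artemisinin and DMSO.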
Potency is the fitted concentration of half-maximal effect.

Potency, active:
COc1cc2c(cc1O)CCN[C@@]21CS[C@H]2c3c(OC(C)=O)c(C)c4c(c3C(COC1=O)N1C2C2c3c(cc(C)c(OC)c3O)CC([C@@H]1O)N2C)OCO4 (some centres undefined) 5.6 nM
C[n+]1c2cc(N)ccc2cc2ccc(N)cc21 1000 nM
CC[C@@]1(O)C[C@H](O[C@H]2C[C@@H](N(C)C)[C@@H](O[C@H]3C[C@@H](O)[C@@H](O[C@H]4CCC(=O)[C@@H](C)O4)[C@@H](C)O3)[C@@H](C)O2)c2c(cc3c(c2O)C(=O)c2c(O)cccc2C3=O)[C@H]1C(=O)OC 282 nM
CCC(C(=O)O)C1OC(C(C)C(O)C(C)C(=O)C(CC)C2OC3(C=CC(O)C4(CCC(C)(C5CCC(O)(CC)C(C)O5)O4)O3)C(C)CC2C)C(C)CC1C (centres undefined) 199 nM
COC1CC2CCC(C)[C@](O)(O2)C(=O)C(=O)N2CCCCC2C(=O)OC(C(C)CC2CCC(O)C(OC)C2)CC(=O)C(C)/C=C(/C)C(O)C(OC)C(=O)C(C)CC(C)C=CC=C/C=C\1C (some centres undefined) 3160 nM
CN[C@H](C)CCC=C(C)C 631 nM

Potency, inactive:
OCCN1CC(O)C(O)C(O)C1CO (centres undefined)
CC(CCC(=O)O)C1CCC2C3C(=O)C[C@@H]4CC(=O)CC[C@@]4(C)C3CC(=O)[C@]12C (some centres undefined)
O=C(OC[C@@H]1O[C@@](O)(COC(=O)c2cccnc2)[C@H](OC(=O)c2cccnc2)[C@H]1OC(=O)c1cccnc1)c1cccnc1
O=[N+]([O-])O[C@H]1CO[C@H]2[C@@H]1OC[C@H]2O
COc1cccc(OC)c1C(=O)NC1C(=O)N2C1SC(C)(C)C2C(=O)O (centres undefined)
NC[C@@H]1O[C@H](OC2[C@@H](CO)O[C@@H](OC3[C@H](O)[C@H](N)C[C@H](N)[C@H]3OC3O[C@H](CO)[C@@H](O)[C@H](O)[C@@H]3N)[C@H]2O)C(N)[C@H](O)[C@@H]1O (some centres undefined)
Cc1ccc(S(=O)(=O)NC(=O)NC(C)Cc2ccccc2)cc1 (centres undefined)
OCCOC[C@H]1O[C@H](OCCO)[C@H](OCCO)[C@@H](OCCO)[C@@H]1OCCO (tested in a mixture with another compound)
C[S+](C)CC[C@H](N)C(=O)O
CC[C@@H]1/C=C(\C)C[C@H](C)C[C@H](OC)[C@H]2O[C@@](O)(C(=O)C(=O)N3CCCC[C@H]3C(=O)O[C@H](/C(C)=C/[C@@H]3CC[C@H](Cl)[C@H](OC)C3)[C@H](C)[C@@H](O)CC1=O)[C@H](C)C[C@@H]2OC
NC(=O)C1CC2(NC(=O)NC2=O)c2cc(F)ccc2O1 (centres undefined)
CN1[C@@H]2CC[C@@H]1CC(OC(=O)[C@H](CO)c1ccccc1)C2 (some centres undefined)
CCCCCCCCCCCC(=O)OCC(O)C1OCC(O)C1O (centres undefined)
C/C1=C2/[N-]C(C(CC(N)=O)[C@@]2(C)CCC(=O)NCC(C)OP(=O)([O-])O[C@H]2[C@@H](O)[C@@H](n3cnc4cc(C)c(C)cc43)O[C@@H]2CO)[C@]2(C)N=C(/C(C)=C3N=C(/C=C4N=C1C(CCC(N)=O)C\4(C)C)[C@@H](CCC(N)=O)[C@]\3(C)CC(N)=O)[C@@H](CCC(N)=O)[C@]2(C)CC(N)=O.CC(=O)O.[Co] (some centres undefined)
CC1(C)OC[C@@H]2O[C@@]3(C(=O)O)OC(C)(C)O[C@@H]3[C@@H]2O1
Cc1ccccc1N1C(=O)c2cc(N)ccc2N/C1=C\F
O=C1C(I)=CC(=C(c2cc(I)c(O)c(I)c2)c2ccccc2C(=O)O)C=C1I
NC(=O)NC(CCC(=O)O)C(=O)O (centres undefined)
CC(=O)OCC(=O)[C@@]1(O)CCC2C3C[C@H](C)C4=CC(=O)C=CC4(C)C3C(O)CC21C (some centres undefined)
CC1(C)C2CC[C@]1(C)[C@@H](O)C2
OCC1O[C@H](Oc2ccc(O)cc2)C(O)C(O)C1O (some centres undefined)
Nc1nc(F)nc2c1ncn2[C@@H]1O[C@H](CO)[C@@H](O)[C@H]1O
CC1OC(OC2CCC3(C)C(CCC4C3CC(O)C3(C)C(C5=CC(=O)OC5)CCC43O)C2)CC(O)C1OC1CC(O)C(OC2CC(O)C(OC3OC(CO)C(O)C(O)C3O)C(C)O2)C(C)O1 (centres undefined)
CC1OC(OCC2OC(Oc3c(-c4ccc(OCCO)c(OCCO)c4)oc4cc(OCCO)cc(O)c4c3=O)C(O)C(O)C2O)[C@@H](O)C(O)C1O (some centres undefined)

System: CP260
Assay: as above
Conditions: P. falciparum in erythrocytes, SYBR Green DNA, 72 h; series mostly up to 28.7 µM
Method in brief: as §1

Potency, active:
CCCCC(=O)OCC(=O)[C@]1(O)Cc2c(O)c3c(c(O)c2[C@H](OC2CC(NC(=O)C(F)(F)F)C(O)C(C)O2)C1)C(=O)c1c(OC)cccc1C3=O (some centres undefined) 2000 nM
C[C@H]1[C@@H](OC(=O)CCC(=O)O)OC2OC3(C)CC[C@H]4[C@H](C)CC[C@@H]1[C@@]24OO3 (some centres undefined) 5 nM
COc1cc2c(cc1O)CCN[C@@]21CS[C@H]2c3c(OC(C)=O)c(C)c4c(c3C(COC1=O)N1C2C2c3c(cc(C)c(OC)c3O)CC([C@@H]1O)N2C)OCO4 (some centres undefined) 0.9 nM
C[n+]1c2cc(N)ccc2cc2ccc(N)cc21 316 nM
CC[C@@]1(O)C[C@H](O[C@H]2C[C@@H](N(C)C)[C@@H](O[C@H]3C[C@@H](O)[C@@H](O[C@H]4CCC(=O)[C@@H](C)O4)[C@@H](C)O3)[C@@H](C)O2)c2c(cc3c(c2O)C(=O)c2c(O)cccc2C3=O)[C@H]1C(=O)OC 39.8 nM
CCC(C(=O)O)C1OC(C(C)C(O)C(C)C(=O)C(CC)C2OC3(C=CC(O)C4(CCC(C)(C5CCC(O)(CC)C(C)O5)O4)O3)C(C)CC2C)C(C)CC1C (centres undefined) 112 nM
COC1CC2CCC(C)[C@](O)(O2)C(=O)C(=O)N2CCCCC2C(=O)OC(C(C)CC2CCC(O)C(OC)C2)CC(=O)C(C)/C=C(/C)C(O)C(OC)C(=O)C(C)CC(C)C=CC=C/C=C\1C (some centres undefined) 2510 nM

Potency, inactive:
CCCCCCCCCCCCCCCC(=O)OC[C@H](O)[C@H]1OC[C@@H](O)[C@@H]1O
C[C@H]1OC(OC2C(O)[C@@H](O)C(OC3C(O)[C@@H](O)C(O)O[C@@H]3CO)O[C@@H]2CO)[C@H](O)C(O)C1N[C@H]1C=C(CO)[C@@H](O)[C@H](O)C1O (some centres undefined)
CCN(CC)CC(=O)Nc1c(C)cc(C)cc1C
CC(=O)N[C@H]1[C@H](O[C@@H]2c3ccc(c(Cl)c3)Oc3cc4cc(c3O[C@@H]3O[C@H](CO)[C@@H](O)[C@H](O)C3C)Oc3ccc(cc3Cl)C[C@H]3NC(=O)[C@@H](N)c5ccc(O)c(c5)Oc5cc(O)cc(c5)[C@H](NC3=O)C(=O)N[C@H]4C(=O)N[C@H]3C(=O)N[C@@H]2C(=O)N[C@@H](C(=O)O)c2cc(O)cc(O[C@H]4O[C@H](CO)[C@@H](O)C(O)[C@@H]4O)c2-c2cc3ccc2O)O[C@H](CO)[C@@H](O)[C@@H]1O (some centres undefined)
NC(=O)c1ncn(C2OC(CO)C(O)C2O)c1N (centres undefined)
CC1(Cn2ccnn2)[C@H](C(=O)O)N2C(=O)C[C@H]2S1(=O)=O (some centres undefined)
CN(C)CC/C=C1\c2ccccc2COc2ccc(CC(=O)O)cc21
CCCC(=O)O[C@]1(C(=O)COC(C)=O)CC[C@H]2C3C[C@H](F)C4=CC(=O)C=CC4(C)[C@@]3(F)[C@@H](O)CC21C (some centres undefined)
OCCN1CC(O)C(O)C(O)C1CO (centres undefined)
CC(CCC(=O)O)C1CCC2C3C(=O)C[C@@H]4CC(=O)CC[C@@]4(C)C3CC(=O)[C@]12C (some centres undefined)
O=C(OC[C@@H]1O[C@@](O)(COC(=O)c2cccnc2)[C@H](OC(=O)c2cccnc2)[C@H]1OC(=O)c1cccnc1)c1cccnc1
O=[N+]([O-])O[C@H]1CO[C@H]2[C@@H]1OC[C@H]2O
COc1cccc(OC)c1C(=O)NC1C(=O)N2C1SC(C)(C)C2C(=O)O (centres undefined)
NC[C@@H]1O[C@H](OC2[C@@H](CO)O[C@@H](OC3[C@H](O)[C@H](N)C[C@H](N)[C@H]3OC3O[C@H](CO)[C@@H](O)[C@H](O)[C@@H]3N)[C@H]2O)C(N)[C@H](O)[C@@H]1O (some centres undefined)
Cc1ccc(S(=O)(=O)NC(=O)NC(C)Cc2ccccc2)cc1 (centres undefined)
OCCOC[C@H]1O[C@H](OCCO)[C@H](OCCO)[C@@H](OCCO)[C@@H]1OCCO (tested in a mixture with another compound)
C[S+](C)CC[C@H](N)C(=O)O
CC[C@@H]1/C=C(\C)C[C@H](C)C[C@H](OC)[C@H]2O[C@@](O)(C(=O)C(=O)N3CCCC[C@H]3C(=O)O[C@H](/C(C)=C/[C@@H]3CC[C@H](Cl)[C@H](OC)C3)[C@H](C)[C@@H](O)CC1=O)[C@H](C)C[C@@H]2OC
NC(=O)C1CC2(NC(=O)NC2=O)c2cc(F)ccc2O1 (centres undefined)
CN1[C@@H]2CC[C@@H]1CC(OC(=O)[C@H](CO)c1ccccc1)C2 (some centres undefined)
CCCCCCCCCCCC(=O)OCC(O)C1OCC(O)C1O (centres undefined)
C/C1=C2/[N-]C(C(CC(N)=O)[C@@]2(C)CCC(=O)NCC(C)OP(=O)([O-])O[C@H]2[C@@H](O)[C@@H](n3cnc4cc(C)c(C)cc43)O[C@@H]2CO)[C@]2(C)N=C(/C(C)=C3N=C(/C=C4N=C1C(CCC(N)=O)C\4(C)C)[C@@H](CCC(N)=O)[C@]\3(C)CC(N)=O)[C@@H](CCC(N)=O)[C@]2(C)CC(N)=O.CC(=O)O.[Co] (some centres undefined)
CC1(C)OC[C@@H]2O[C@@]3(C(=O)O)OC(C)(C)O[C@@H]3[C@@H]2O1
Cc1ccccc1N1C(=O)c2cc(N)ccc2N/C1=C\F
O=C1C(I)=CC(=C(c2cc(I)c(O)c(I)c2)c2ccccc2C(=O)O)C=C1I
NC(=O)NC(CCC(=O)O)C(=O)O (centres undefined)
CC(=O)OCC(=O)[C@@]1(O)CCC2C3C[C@H](C)C4=CC(=O)C=CC4(C)C3C(O)CC21C (some centres undefined)
